The results in this text go back to paper PMC12136788.

Changes are numbered by the printed parent chain. In all, about 5,800 sequences were measured (“enrichment r”: median about 0.68, highest 2% from about 11 on). Shown is part of a subset that was picked to be rich in the highest values.

B1: chr1:150647640:150647741:-|3pUTR|ENSG00000143457|unk|FALSE|unique (ssRNA)
RNA: GGGAGUUCUACAGUCCGACGAUCAGAUUCAAUUACCUGGAUGUCAAAGUCCUAGAGCCAGAAAUAUAUUCUCUCAUCCCUCUUAGCAUUCUCUUGCUCCCUCAUUCACUAGGGCAAAUGUCUAAAUGAAGAAAAGUCUCUCUCCAACAGAGGAUUGAGCAUCA
B2: chr1:109062613:109062715:-|3pUTR|ENSG00000197780|unk|total|mutant (ssRNA)
RNA: GGGAGUUCUACAGUCCGACGAUCAGUUCUGAAUACACAGGUUUUGUGUGUAUUUACUCUAUGUAUUAAAUUAUUAUUGCCCUCCGUUUAAAGUAAGGAUUACAAUUGGAUUUAAGCCGAUCACUGAAUGUUAUUGUUUAUGAACAACAGAGGAUUGAGCAUCA
B3: chrX:80717640:80717741:-|CDS|ENSG00000165288|msi1|FALSE|unique (ssRNA)
RNA: GGGAGUUCUACAGUCCGACGAUCCUGAGAAGUCCAAACAUGGACAUAUCUUCUUCCCCAAACAUCAGGCUUCGAAGACAUAGUAGUCAAAUUGAAGGUGUUAGACAAAUGCAUAACAAUGCUCCUCGGAGCCAGAUGGCCACUCAACAGAGGAUUGAGCAUCA
B4: chr6:37331633:37331734:+|3pUTR|ENSG00000065491|unk|FALSE|unique (ssRNA)
RNA: GGGAGUUCUACAGUCCGACGAUCCCGUUCCCCUUCUGCCCCAGUCUGAGCCAGUGAGGGGUAGCUUUUUAAAACCAUUAUUCUAGAUGGAGGAGGCACUGAUGCUUGUAACUCUGGAAAGAGGCCUACACCCAAGGGCUAGGACAACAGAGGAUUGAGCAUCA
B5: chr9:91409354:91409467:-|CDS|ENSG00000165030|unk|total|mutant (ssRNA)
RNA: GGGAGUUCUACAGUCCGACGAUCAAUGAAAGACAGUGGCUACAAAGUUUCUGACCCAGAGAACUUGUAUUUGAAGCAGGGGACCGCAAACUUAUCUGCAGAGGUUGUCUCACUCAAGAGACUUACCGCCACACAACCAAUCUCCAACAGAGGAUUGAGCAUCA
B6: chr3:44647099:44647200:+|3pUTR|ENSG00000186448|msi1|FALSE|unique (ssRNA)
RNA: GGGAGUUCUACAGUCCGACGAUCAUUUGUAUGUAAACUACAUAAAGAACUUUCCAAAUUUAACAGUAAUAAGUAAAUACAAUUAGAAAAUAAGCAAAAGACAGACAUUUCACUGAAGUAUAGAUAGCAAAUAAGCAAAUGAAACAACAGAGGAUUGAGCAUCA
B7: chr7:107202531:107202632:-|3pUTR|ENSG00000164597|msi1|FALSE|unique (ssRNA)
RNA: GGGAGUUCUACAGUCCGACGAUCUAUUCUGAGAACUCAUAAAUAAAAUUCAGCCAAGAUUAAUCAAUCAAUCAAUCAAUCAGUAGACGUCAGAGAUAAGCAACUUUUUUUUCCAUUUAUUUGAAAUAAUAUACAAGAAUAUAGCAACAGAGGAUUGAGCAUCA
B8: chr8:11323570:11323671:+|3pUTR|ENSG00000104643|unk|FALSE|unique (ssRNA)
RNA: GGGAGUUCUACAGUCCGACGAUCGAGCAUACAUAUACAAUGUGUUUCAAAUGCUGCUUGUAAAAUUAAACCAUCAUCUAGAAUAGAGUUAAUUUAUUAUAAUCAAGCUACAAAUAGGUUUUCUUAAACCAGAGAUGCACUGCCCAACAGAGGAUUGAGCAUCA
B9: chr19:35623609:35623710:+|3pUTR|ENSG00000249115|unk|FALSE|unique (ssRNA)
RNA: GGGAGUUCUACAGUCCGACGAUCGCCUUCUAGUUUGUAUAGUUUCUUUUUUUACAUGUAAAUCAGCCAUUUGGAAUUUAUCCUAGCACAUGGAUCCAAUUUUGUCUUAUUUUACAUAUAUCCUAGUAGCACUUACUGAAAUUCCAACAGAGGAUUGAGCAUCA
B10: ENSG00000198589:be:win_3201|CDS|ENSG00000198589|bound_else_gene|NA|bound_elsewhere_windowed (ssRNA)
RNA: GGGAGUUCUACAGUCCGACGAUCAACUGGCAAAGAUUCAAUGACUGUCAGUGAAGUAACUGCUUCUAUAAGUUCUCCUUCAGAAGAGGAUGCCUCAGAGAUGCCAGAAUUCUUGGAUAAAUCUAUAGUAGAGGAAGAGGAAGACAACAGAGGAUUGAGCAUCA
B11: chr10:73917138:73917420:+|3pUTR|ENSG00000122861|msi1|FALSE|unique (ssRNA)
RNA: GGGAGUUCUACAGUCCGACGAUCGGAAUGUAUUAUUCUGCAGCAUGACCUGUGACCAGCACUGUCUCAGUUUCACUUUCACAUAGAUGUCCCUUUCUUGGCCAGUUAUCCCUUCCUUUUAGCCUAGUUCAUCCAAUCCUCACUCAACAGAGGAUUGAGCAUCA
B12: chr11:43342853:43342954:+|3pUTR|ENSG00000166181|msi1|FALSE|unique (ssRNA)
RNA: GGGAGUUCUACAGUCCGACGAUCCUAGUUCUGCUGAUAAAGAUCAUCAGUUUUGAAAGGUUACUGAUUUUCCUCUUCCCUCUUAGUUUUUUACCCAAUAUAUGGAGAAGAGUAAUGGUCAAUCUUAACAUUUUGUUUUAAUUGCAACAGAGGAUUGAGCAUCA
B13: ENSG00000186472:stop:overlap|stop_codon|ENSG00000186472|stop_codon|NA|stop_codon (ssRNA)
RNA: GGGAGUUCUACAGUCCGACGAUCUUUCUUGUAAAUGGAAAUUUUAUCAUGUGUAUAGAUUCUGUAGCAUGCUUUUCUUUAUUUAGUUUUACUUUAUUCCUUUAUUGUUCUGUUUCUUGAUUGUUUGCUUGAUUUGUUUGGUGUCAACAGAGGAUUGAGCAUCA
B14: chr11:85958428:85958534:-|3pUTR|ENSG00000073921|unk|FALSE|unique (ssRNA)
RNA: GGGAGUUCUACAGUCCGACGAUCAGAAACAAUAACUGAAAUUAACUUUUCUUUUUUUAAAAAAAAUUAUAUUCAGUUUGCAGUAGACAUUCCUUAAGUAUUUGUAUUUAUUUAUGAUUAUCAAUUUUACAUAACAUUAAUAUUCAACAGAGGAUUGAGCAUCA
B15: chr7:137879121:137879144:-|3pUTR|ENSG00000182158|msi1_unk|total|mutant (ssRNA)
RNA: GGGAGUUCUACAGUCCGACGAUCUAAUCCCCAACCUACUUUCCGUUUUUUUGUUUUUUUUUUAUGGUUAAAAGUAACUUUUGCCGUUUAAAAAAAUCUUUCCUCUUUCAUAUAAAUAAGAAGUGGAAAUUGCCUUUUUAUUGUCAACAGAGGAUUGAGCAUCA
B16: chr7:137879121:137879144:-|3pUTR|ENSG00000182158|msi1_unk|FALSE|overlapping (ssRNA)
RNA: B15 RNA with C42U, C43A, C83U, C84A
B17: chr2:224511460:224511569:-|CDS|ENSG00000036257|unk|FALSE|bound_elsewhere (ssRNA)
RNA: GGGAGUUCUACAGUCCGACGAUCGAAAGCCAGAAAUUUUUAGCAGAAAAUAGUGCUUCAGUAUAUAUAAAGAAAGUAGAAGCUAGAAUUAAUGAAGAAAUAGAACGAGUGAUGCACUGCCUUGACAAAUCAACGGAAGAACCACAACAGAGGAUUGAGCAUCA

The target in the assay is T1, UNK ZnF1-6 (called full-length) (human, UniProt Q9C0B0 30-357).
T1 sequence: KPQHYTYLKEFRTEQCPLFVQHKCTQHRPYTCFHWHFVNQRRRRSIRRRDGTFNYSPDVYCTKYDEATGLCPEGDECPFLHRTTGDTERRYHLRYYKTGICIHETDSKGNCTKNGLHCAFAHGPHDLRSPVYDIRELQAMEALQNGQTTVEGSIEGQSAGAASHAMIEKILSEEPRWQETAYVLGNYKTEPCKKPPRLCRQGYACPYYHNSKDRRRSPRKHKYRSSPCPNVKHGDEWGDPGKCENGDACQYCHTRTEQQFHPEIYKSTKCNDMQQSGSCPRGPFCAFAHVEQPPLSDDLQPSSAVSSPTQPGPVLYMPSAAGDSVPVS
In words: nsRBNS (natural sequence RNA bind-n-seq); RBNS binding buffer (assumed for nsRBNS): 25 mM Tris pH 7.5, 150 mM KCl, 3 mM MgCl2, 0.01% Triton X-100, 500 ug/ml BSA, 20 U/ml SUPERase-In, 4 C; UNK is unkempt and MSI1 is Musashi-1; names of the RNAs are library labels; protein concentration not given here; high values mean tight binding.
In turn, B1 yielded a binding signal of 0.623 enrichment R.

Molecule B2 gave a binding signal of 0.999 enrichment R.

B3 gave a binding signal of 0.592 enrichment R.

Turning to B4, the binding signal came to 2.05 enrichment R.

On to B5, for which the binding signal came to 0.615 enrichment R.

B6 displayed a binding signal of 162 enrichment R.

In turn, B7 displayed a binding signal of 2.67 enrichment R.

B8 gave a binding signal of 2.54 enrichment R.

As to B9, the binding signal stood at 14.9 enrichment R.

As to B10, the binding signal came out at 0.614 enrichment R.

The molecule B11 had a binding signal of 1.54 enrichment R.

B12 gave a binding signal of 3.5 enrichment R.

Turning to B13, the binding signal stood at 0.541 enrichment R.

Consider B14, for which the binding signal was determined as 2.18 enrichment R.

Consider B15, for which the binding signal is 0.762 enrichment R.

B16 returned a binding signal of 14.9 enrichment R.

For the molecule B17, the binding signal stood at 16.7 enrichment R.
